PubChem BioAssay (EPA / NIEHS)
Calls of active or inactive are those of the source. The calls were made as follows: active = hit-call score of the fitted dose curve at least 0.9, where 1 is the maximum; inactive = score below 0.9.

target: Aryl hydrocarbon receptor (Homo sapiens) (UniProt P35869); test: ATG_Ahr_CIS: Attagene CIS-FACTORIAL HepG2 Assay for human Aryl Hydrocarbon Receptor (Ahr) (AID 2282930); conditions: HepG2 AhR cis-factorial reporter transcription; actives raise or lower the signal
Method in brief: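 Following 24 h of chemical dosing, transfected HepG2 liver cells with cis-driven reporter units were lysed for RNA; reporter mRNA was quantified via RT-PCR and capillary electrophoresis, and responses fitted bidirectionally from DMSO.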

Sequence of Aryl hydrocarbon receptor (Homo sapiens) (P35869 whole entry, looked up): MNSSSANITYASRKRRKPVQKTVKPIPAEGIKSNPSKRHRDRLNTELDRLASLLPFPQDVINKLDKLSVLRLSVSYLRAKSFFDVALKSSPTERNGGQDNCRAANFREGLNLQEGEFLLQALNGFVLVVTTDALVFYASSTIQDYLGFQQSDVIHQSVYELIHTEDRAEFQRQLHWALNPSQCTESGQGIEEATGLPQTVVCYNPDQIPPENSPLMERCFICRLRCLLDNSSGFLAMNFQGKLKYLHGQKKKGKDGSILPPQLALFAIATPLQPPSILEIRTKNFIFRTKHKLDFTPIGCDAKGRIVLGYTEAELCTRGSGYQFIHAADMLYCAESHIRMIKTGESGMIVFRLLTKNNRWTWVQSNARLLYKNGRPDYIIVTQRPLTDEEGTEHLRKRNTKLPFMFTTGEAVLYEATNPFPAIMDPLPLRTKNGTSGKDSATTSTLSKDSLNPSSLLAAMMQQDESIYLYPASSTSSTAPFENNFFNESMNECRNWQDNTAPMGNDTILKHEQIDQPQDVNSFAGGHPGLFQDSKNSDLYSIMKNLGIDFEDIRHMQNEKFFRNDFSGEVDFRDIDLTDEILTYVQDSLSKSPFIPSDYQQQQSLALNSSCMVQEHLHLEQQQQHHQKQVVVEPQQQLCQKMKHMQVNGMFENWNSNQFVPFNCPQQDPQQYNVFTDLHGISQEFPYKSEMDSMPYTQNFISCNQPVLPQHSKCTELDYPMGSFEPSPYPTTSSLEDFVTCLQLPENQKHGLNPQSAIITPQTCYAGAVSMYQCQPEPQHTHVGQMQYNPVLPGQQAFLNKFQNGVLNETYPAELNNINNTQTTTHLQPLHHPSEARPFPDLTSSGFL

SMILES | AC50 | outcome
O=C(NC(=O)c1c(F)cccc1F)Nc1ccc(Oc2ccc(C(F)(F)F)cc2Cl)cc1F | 8.23 µM (active) | 
CC1CCCC1.[C-]#[O+].[C-]#[O+].[C-]#[O+].[Mn] | 12.5 µM (active) | 
CC(=O)C=Cc1ccccc1 |  | inactive
C=CC(=O)OC |  | inactive
N#CCNCC#N |  | inactive
CN(C)N |  | inactive
Nc1ccc(Cl)c(Cl)c1 |  | inactive
O=[N+]([O-])c1ccc(Cl)cc1 |  | inactive
Cc1ccc(C)c2ccccc12 | 27.7 µM (active) | 
C=CCO |  | inactive
Nc1ccc(-c2ccc(N)c(N)c2)cc1N |  | inactive
C=CC(=O)OCCCCOC(=O)C=C |  | inactive
c1ccc2c(c1)CCCC2 |  | inactive
CCOC(=O)C1OC1(C)c1ccccc1 (stereo not drawn) |  | inactive
[Cl][Sb]([Cl])[Cl] |  | inactive
COc1ncc(F)c2nc(S(=O)(=O)Nc3c(F)cccc3F)nn12 |  | inactive
CC(C)[C@@H](C(=O)O[C@@H](C#N)c1cccc(Oc2ccccc2)c1)c1ccc(Cl)cc1 |  | inactive
O=[N+]([O-])c1cc([N+](=O)[O-])c2ccccc2c1 | 8.37 µM (active) | 
CCCCCCCCCCCCCCCC[N+](C)(C)C | 35.5 µM (active) | 

test system: not listed separately; test: ATG_AP_1_CIS: Attagene CIS-FACTORIAL HepG2 Assay for human Activator Protein 1 (AP-1) (AID 2282931); conditions: HepG2 Attagene cis-factorial AP-1 reporter mRNA; actives raise or lower the signal
Method in brief: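 We transfected HepG2 cells transiently with a set of cis-regulated reporter transcription units, dosed them for 24 h, and quantified reporter mRNA via RT-PCR and capillary electrophoresis, scoring gain or loss of signal relative to DMSO.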

SMILES | AC50 | outcome
CCCCCCCCCCCC#N | 73.6 µM (active) | 
O=C(NC(=O)c1c(F)cccc1F)Nc1ccc(Oc2ccc(C(F)(F)F)cc2Cl)cc1F |  | inactive
CC1CCCC1.[C-]#[O+].[C-]#[O+].[C-]#[O+].[Mn] |  | inactive
CCCCNP(N)(N)=S |  | inactive
CC(=O)C=Cc1ccccc1 | 133 µM (active) | 
CCC(=O)c1ccc(Cl)cc1 |  | inactive
Nc1ccccc1C(=O)Oc1ccc2ccccc2c1 |  | inactive
C=CC(=O)OC |  | inactive
CC(C)CCCCCCCOC(=O)c1ccccc1C(=O)OCCCCCCCC(C)C |  | inactive
N#CCNCC#N |  | inactive
CN(C)N |  | inactive
CN1C[C@H](C(=O)N[C@]2(C)O[C@@]3(O)[C@@H]4CCCN4C(=O)[C@H](Cc4ccccc4)N3C2=O)C=C2c3cccc4[nH]cc(c34)C[C@H]21 | 23.1 µM (active) | 
O=[N+]([O-])C=Cc1ccccc1 | 57.7 µM (active) | 
Nc1ccc(Cl)c(Cl)c1 |  | inactive
CCCCOP(=O)(O)OCCCC |  | inactive
O=C(O)CCl |  | inactive
CC(O)CN(CC(C)O)CC(C)O (stereo not drawn) |  | inactive
Nc1cc(Cl)cc(Cl)c1 |  | inactive
O=[N+]([O-])c1ccc(Cl)cc1 |  | inactive

SMILES | AC50 | outcome
Cc1ccc(C)c2ccccc12 |  | inactive
C=CCO |  | inactive
COC(=O)COc1ccc(Cl)cc1Cl |  | inactive
[CH3][Sn]([Cl])([Cl])[Cl] |  | inactive
CC(=O)c1cc2c(cc1C)C(C)(C)C(C)CC2(C)C (stereo not drawn) | 26.6 µM (active) | 
Nc1ccc(-c2ccc(N)c(N)c2)cc1N |  | inactive
c1cc(OCC2CO2)ccc1Cc1ccc(OCC2CO2)cc1 (stereo not drawn) | 59.1 µM (active) | 
C=CC(=O)OCCCCOC(=O)C=C | 186 µM (active) | 
c1ccc2c(c1)CCCC2 |  | inactive
CCOC(=O)C1OC1(C)c1ccccc1 (stereo not drawn) |  | inactive
[Cl][Sb]([Cl])[Cl] | 100 µM (active) | 
COc1ncc(F)c2nc(S(=O)(=O)Nc3c(F)cccc3F)nn12 |  | inactive
CC(C)[C@@H](C(=O)O[C@@H](C#N)c1cccc(Oc2ccccc2)c1)c1ccc(Cl)cc1 |  | inactive
C[C@]12CC[C@H]3[C@@H](CC[C@@]45O[C@@H]4C(O)=C(C#N)C[C@]35C)[C@@H]1CC[C@@H]2O |  | inactive
O=[N+]([O-])c1cc([N+](=O)[O-])c2ccccc2c1 | 14.5 µM (active) | 
O=C(O)C(Br)Br |  | inactive
C=CC(=O)OCCO | 75.6 µM (active) | 
CCCCCCCCCCCCCCCC[N+](C)(C)C | 100 µM (active) | 

test system: not listed separately; test: ATG_AP_2_CIS: Attagene CIS-FACTORIAL HepG2 Assay for human Activator Protein 2 (AP-2) (AID 2282932); conditions: HepG2 AP-2 cis-reporter, Attagene transcription factor profiling; actives raise or lower the signal
Method in brief: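 Assay in transfected HepG2 with promoter-regulated reporters, 24 h incubation after dosing. Signal is reporter mRNA fluorescence (RT-PCR, capillary electrophoresis), analysed for both increases and decreases relative to DMSO controls.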

SMILES | outcome | AC50
CCCCCCCCCCCC#N | inactive | 
O=C(NC(=O)c1c(F)cccc1F)Nc1ccc(Oc2ccc(C(F)(F)F)cc2Cl)cc1F | inactive | 
CC1CCCC1.[C-]#[O+].[C-]#[O+].[C-]#[O+].[Mn] | inactive | 
CCCCNP(N)(N)=S | inactive | 
CC(=O)C=Cc1ccccc1 |  | 143 µM (active)
CCC(=O)c1ccc(Cl)cc1 | inactive | 
Nc1ccccc1C(=O)Oc1ccc2ccccc2c1 |  | 66.8 µM (active)
C=CC(=O)OC | inactive | 
CC(C)CCCCCCCOC(=O)c1ccccc1C(=O)OCCCCCCCC(C)C | inactive | 
N#CCNCC#N | inactive | 
CN(C)N | inactive | 
CN1C[C@H](C(=O)N[C@]2(C)O[C@@]3(O)[C@@H]4CCCN4C(=O)[C@H](Cc4ccccc4)N3C2=O)C=C2c3cccc4[nH]cc(c34)C[C@H]21 | inactive | 
O=[N+]([O-])C=Cc1ccccc1 |  | 21.4 µM (active)
Nc1ccc(Cl)c(Cl)c1 | inactive | 
CCCCOP(=O)(O)OCCCC | inactive | 
O=C(O)CCl | inactive | 
CC(O)CN(CC(C)O)CC(C)O (stereo not drawn) | inactive | 
Nc1cc(Cl)cc(Cl)c1 | inactive | 
O=[N+]([O-])c1ccc(Cl)cc1 | inactive | 

SMILES | outcome | AC50
Cc1ccc(C)c2ccccc12 | inactive | 
C=CCO | inactive | 
COC(=O)COc1ccc(Cl)cc1Cl | inactive | 
[CH3][Sn]([Cl])([Cl])[Cl] | inactive | 
CC(=O)c1cc2c(cc1C)C(C)(C)C(C)CC2(C)C (stereo not drawn) |  | 158 µM (active)
Nc1ccc(-c2ccc(N)c(N)c2)cc1N | inactive | 
c1cc(OCC2CO2)ccc1Cc1ccc(OCC2CO2)cc1 (stereo not drawn) |  | 57.9 µM (active)
C=CC(=O)OCCCCOC(=O)C=C | inactive | 
c1ccc2c(c1)CCCC2 | inactive | 
CCOC(=O)C1OC1(C)c1ccccc1 (stereo not drawn) | inactive | 
[Cl][Sb]([Cl])[Cl] | inactive | 
COc1ncc(F)c2nc(S(=O)(=O)Nc3c(F)cccc3F)nn12 | inactive | 
CC(C)[C@@H](C(=O)O[C@@H](C#N)c1cccc(Oc2ccccc2)c1)c1ccc(Cl)cc1 | inactive | 
C[C@]12CC[C@H]3[C@@H](CC[C@@]45O[C@@H]4C(O)=C(C#N)C[C@]35C)[C@@H]1CC[C@@H]2O | inactive | 
O=[N+]([O-])c1cc([N+](=O)[O-])c2ccccc2c1 | inactive | 
O=C(O)C(Br)Br | inactive | 
C=CC(=O)OCCO | inactive | 
CCCCCCCCCCCCCCCC[N+](C)(C)C | inactive | 
